{"source": "PubChem BioAssay AID1259354", "about": "(Paczesny and Yang Labs, IUPUI and University of Michigan, 2018)", "note": "“And” between values parts separate entries of the source, which are not always exact repeats. Identical values can stand only once. In all, about 78,000 compounds went through this assay and about 1,800 (2.3%) were called active. Not shown: some 27% with an inconclusive outcome. Cut-off read from the data, not from the text of the source: active = inhibition above about 30%; inconclusive = mostly about 10% to 28%; inactive = weaker than that. Shown is part of a subset that was picked to be rich in actives.", "data": [{"molecular_target": "Interleukin-1 receptor-like 1 (Homo sapiens) (UniProt Q01638)", "sequence (Q01638 whole entry, looked up)": "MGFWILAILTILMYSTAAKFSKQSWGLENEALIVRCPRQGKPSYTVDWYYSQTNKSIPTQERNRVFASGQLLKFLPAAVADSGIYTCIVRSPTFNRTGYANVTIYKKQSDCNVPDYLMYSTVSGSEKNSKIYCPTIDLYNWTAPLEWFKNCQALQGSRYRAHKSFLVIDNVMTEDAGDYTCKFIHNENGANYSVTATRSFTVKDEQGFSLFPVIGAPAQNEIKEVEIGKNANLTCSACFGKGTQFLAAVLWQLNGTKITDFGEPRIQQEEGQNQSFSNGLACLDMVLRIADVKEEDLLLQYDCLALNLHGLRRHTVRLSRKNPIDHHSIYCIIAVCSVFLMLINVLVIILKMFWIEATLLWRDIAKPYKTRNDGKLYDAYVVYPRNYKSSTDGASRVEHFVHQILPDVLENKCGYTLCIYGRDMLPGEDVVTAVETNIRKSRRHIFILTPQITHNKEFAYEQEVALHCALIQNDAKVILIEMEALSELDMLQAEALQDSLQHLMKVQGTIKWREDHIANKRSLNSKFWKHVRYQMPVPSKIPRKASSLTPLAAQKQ", "assay": "inhibitors of human ST2 (IL1RL1) binding to IL-33, primary screen, biochemical, AlphaLISA (AID 1259354)", "settings": "AlphaLISA ST2-Fc/biotin-IL-33 interaction, 1 h; at 17 µM, stronger effect = higher value", "values": [{"smiles": "CCC1=Nc2cc(C(=O)NCCN(CC)CC)ccc2Sc2ccc(C)cc21", "inhibition": "inactive"}, {"smiles": "COc1ccc(CCNS(=O)(=O)c2cccc3cccnc23)cc1OC", "inhibition": "inactive"}, {"smiles": "O=C(CSCc1ccccc1)Nc1c(-c2ccc(F)cc2)nc2ccccn12", "inhibition": "inactive"}, {"smiles": "O=C(Nc1ccc([N+](=O)[O-])cc1Cl)c1cccc(Br)c1", "inhibition": "inactive"}, {"smiles": "CN1CCN(C(=O)c2ccnc(-c3cc(N)nc4[nH]ccc34)c2)CC1", "inhibition": "30% (active)"}, {"smiles": "O=C(Nc1ccc([N+](=O)[O-])cc1Br)c1ccncc1", "inhibition": "inactive"}, {"smiles": "O=C1CCCN1C1CCN(Cc2nnc(C3CC3)o2)CC1", "inhibition": "inactive"}, {"smiles": "c1ccc(-c2csc3ncnc(N4CCCCC4)c23)cc1", "inhibition": "inactive"}, {"smiles": "COc1ccc(S(=O)(=O)ON=C2C=CC(=O)C=C2)cc1", "inhibition": "32% (active)"}, {"smiles": "COc1ccc2nc(NC(=O)Cc3c(C(=O)O)n(C)c4ccccc34)sc2c1", "inhibition": "inactive"}, {"smiles": "Brc1ccc(CSc2cccc3cccnc23)cc1", "inhibition": "inactive"}, {"smiles": "CC(C)NC(=O)C(CCO)NC(C)C", "note": "(stereo unspecified)", "inhibition": "inactive"}, {"smiles": "O=[N+]([O-])c1cc(Cl)ccc1N1CCN(c2ccc([N+](=O)[O-])c3cccnc23)CC1", "inhibition": "56% (active)"}, {"smiles": "Cc1nn(C(=O)c2ccccc2)c(C)c1Sc1ccccc1", "inhibition": "inactive"}, {"smiles": "CN(Cc1ccccc1)C(=O)CN1C(=O)/C(=C\\c2cccc(Cl)c2)Sc2ccccc21", "inhibition": "44% (active)"}, {"smiles": "O=S(=O)(c1ccc(Oc2ccc(Cl)cc2)cc1)c1ccc(Oc2ccc(Cl)cc2)cc1", "inhibition": "inactive"}, {"smiles": "Cc1ccc(NC(=O)c2ccc(Br)o2)c(C)c1", "inhibition": "inactive"}, {"smiles": "O=C(O)Cn1c2ccccc2c2cc(Cl)ccc21", "inhibition": "inactive"}, {"smiles": "COc1ccc(N=Cc2ccc3ncccc3c2)cc1", "inhibition": "inactive"}, {"smiles": "COc1cccc(N2CCN(Cc3cccs3)CC2)c1", "inhibition": "inactive"}, {"smiles": "FC(F)(F)c1cccc(NCn2nnc3ccccc32)c1", "inhibition": "inactive"}, {"smiles": "COc1cc(/C=C2/C(=O)N(c3ccc(Cl)c(Cl)c3)N=C2C)cc(Br)c1O", "inhibition": "37% (active)"}, {"smiles": "O=C1NC(=O)/C(=C\\c2ccc(-c3cccc(Cl)c3)o2)S1", "inhibition": "inactive"}, {"smiles": "COc1ccc(C2NC(=O)N(C)C(C)=C2[N+](=O)[O-])cc1", "note": "(stereo unspecified)", "inhibition": "inactive"}, {"smiles": "COc1ccc(-c2cc(C(=O)Nc3cccnc3)c3ccccc3n2)cc1", "inhibition": "inactive"}, {"smiles": "COc1cc2c(cc1OC)[C@H]1CN3CCc4cc(OC)c(OC)cc4[C@@H]3CN1CC2", "inhibition": "inactive"}, {"smiles": "CC(C)c1ccc(NC2CCCN(C(=O)CCc3nc(-c4ccccc4)no3)C2)cc1", "note": "(stereo unspecified)", "inhibition": "inactive"}, {"smiles": "COc1ccc(CC(=O)Nc2ccc(-c3nnc(-c4ccccc4)o3)cc2)cc1", "inhibition": "inactive"}, {"smiles": "COCCn1ccnc1-c1[nH]cnc1-c1ccccc1", "inhibition": "inactive"}, {"smiles": "COCCO[C@H]1[C@H](NC(=O)C(C)C)c2ccccc2C12CCN(C(=O)c1cc(C(C)C)on1)CC2", "inhibition": "inactive"}, {"smiles": "COc1ccc(S(=O)(=O)Nc2ccc(Br)cc2)cc1", "inhibition": "inactive"}, {"smiles": "O=C1CC(N2CCc3ccccc3C2)C(=O)N1c1ccc([N+](=O)[O-])cc1", "note": "(stereo unspecified)", "inhibition": "inactive"}, {"smiles": "CN(C)CCCn1c(-c2ccc(Cl)cc2)csc1=Nc1ccccc1", "inhibition": "63% (active) and 45% (active)"}, {"smiles": "COc1ccccc1C(=O)N/C(=C\\c1ccc2c(c1)OCO2)C(N)=O", "inhibition": "inactive"}, {"smiles": "Cc1nn(-c2ccccn2)c2c1C(=O)/C(=C/Nc1cccc(C(F)(F)F)c1)CC2", "inhibition": "35% (active)"}, {"smiles": "O=c1c2c(nc(SCc3ccccc3)n1-c1ccc(Br)cc1)CCS2", "inhibition": "inactive"}, {"smiles": "O=[N+]([O-])c1ccccc1S(=O)(=O)Nc1cccc2cccnc12", "inhibition": "33% (active)"}, {"smiles": "CC(C)c1ccc(CNCCCN(C)C)cc1", "inhibition": "inactive"}, {"smiles": "O=c1oc2ccccc2c(O)c1C=Nc1ccc(I)cc1", "inhibition": "inactive"}, {"smiles": "Cc1nn(-c2cccc(Br)c2)c(C)c1[C@@H]1C=C[C@@H](NS(=O)(=O)c2ccccc2)C1", "inhibition": "inactive"}, {"smiles": "N#CC(C(=O)Nc1cccc(C(F)(F)F)c1)=C1CCCCCC1", "inhibition": "inactive"}, {"smiles": "CCN(CC)C(=O)[C@@H]1C[C@H](n2cc(Cn3c(C)nc4ccccc43)nn2)CN1", "inhibition": "inactive"}, {"smiles": "COc1ccc(N2CCN(Cc3nc4c(c(=O)[nH]c(=O)n4C)n3CCCO)CC2)cc1", "inhibition": "inactive"}, {"smiles": "COc1cccc(-c2ncnn2-c2sc3c(c2C#N)CCCCC3)c1", "inhibition": "65% (active)"}, {"smiles": "COc1ccc(/C=C2\\C(=O)N(c3ccc(Cl)c(C(=O)O)c3)N=C2C)cc1Br", "inhibition": "72% (active)"}, {"smiles": "O=C(Nc1nc2c(cc3c4c(cccc42)CC3)s1)c1ccc(S(=O)(=O)N2CCOCC2)cc1", "inhibition": "inactive"}, {"smiles": "CCc1ccc(S(=O)(=O)N=C2C=C(Br)C(=O)c3ccccc32)cc1", "inhibition": "36% (active)"}, {"smiles": "C=CCOc1ccc(C2C(C(=O)OCC(C)C)=C(C)N=C3SCCC(=O)N32)cc1", "note": "(stereo unspecified)", "inhibition": "inactive"}, {"smiles": "Cc1cccc(-c2nc(N3CCCC3)c3ccccc3n2)c1", "inhibition": "inactive"}, {"smiles": "COc1ccc(N=Cc2c(O)n(-c3ccccc3C)c(=O)c3ccccc23)cc1", "inhibition": "48% (active)"}, {"smiles": "N#Cc1c2c(c(-n3ccnc3)n3c1nc1ccccc13)CCC2", "inhibition": "inactive"}, {"smiles": "C/C(=C/c1nsc(Nc2ccc(Cl)cc2)n1)NC1CC(C)(C)NC(C)(C)C1", "inhibition": "inactive"}, {"smiles": "Cc1cccc(OCC(=O)Nc2cc(C(F)(F)F)ccc2Cl)c1", "inhibition": "inactive"}, {"smiles": "CCCOc1ccccc1/C=C1/C(=O)N=C(N)N1C", "inhibition": "inactive"}, {"smiles": "Cc1ccc(-n2c(SCC(=O)Nc3ccc([N+](=O)[O-])cc3)nc3c(c2=O)SCC3)cc1", "inhibition": "36% (active)"}, {"smiles": "CCOC(=O)c1sc2nc3n(c(=O)c2c1C)N=C(c1ccccc1)CS3", "inhibition": "inactive"}, {"smiles": "Fc1cccc(N2N=C(/C=C/c3cccs3)CC2c2cccs2)c1", "note": "(stereo unspecified)", "inhibition": "32% (active)"}, {"smiles": "Cc1nc(-c2cccc(NC(=O)C3CCN(c4ccccc4)C3=O)c2)no1", "note": "(stereo unspecified)", "inhibition": "37% (active)"}, {"smiles": "Cc1ccnc(CC(C)N(C)C(=O)c2cc(CC(C)C)no2)c1", "note": "(stereo unspecified)", "inhibition": "inactive"}, {"smiles": "O=C(CN1CCCN(Cc2ccccc2)S1(=O)=O)NCCc1ccccc1", "inhibition": "inactive"}, {"smiles": "Cc1cccc(NC(=O)CN2C(=O)CC(c3ccccc3)=Nc3ccccc32)c1", "inhibition": "inactive"}, {"smiles": "O=[N+]([O-])c1cccc(S(=O)(=O)Nc2cccnc2Cl)c1", "inhibition": "inactive"}, {"smiles": "CCOc1ccc(Cn2c(CNS(=O)(=O)c3cnn(C(F)F)c3C)nc3cccnc32)cc1", "inhibition": "inactive"}, {"smiles": "O=C(Cn1c2ccccc2c(=O)c2ccccc21)Nc1ccccc1Cl", "inhibition": "inactive"}, {"smiles": "CC(=O)c1ccc(NC(=O)CCC2CCCCC2)cc1", "inhibition": "inactive"}, {"smiles": "COc1ccc(C2C(=C(O)c3ccc(Cl)cc3)C(=O)C(=O)N2CCCN(C)C)c(OC)c1", "note": "(stereo unspecified)", "inhibition": "inactive"}, {"smiles": "CCn1cc(S(=O)(=O)N2CCCC2c2ccccn2)c(C)n1", "note": "(stereo unspecified)", "inhibition": "inactive"}, {"smiles": "Cc1ccc(NC(=O)CNCC(C)c2ccccc2)c(C)c1", "note": "(stereo unspecified)", "inhibition": "inactive"}, {"smiles": "N#C/C(=C\\c1cccc(F)c1)c1nc(-c2ccc3c(c2)OCO3)cs1", "inhibition": "inactive"}, {"smiles": "Cc1cc2c(Nc3cccc(Cl)c3C)ncnc2s1", "inhibition": "inactive"}, {"smiles": "O=C(CN1CCOC1=O)NCc1cnn2ccccc12", "inhibition": "inactive"}, {"smiles": "CCNc1nc(NCC)n2c(SCC(=O)c3ccc(C(C)(C)C)cc3)nnc2n1", "inhibition": "36% (active)"}, {"smiles": "Cc1ccccc1-c1cc(O)c2c(c1)CN(C(=O)C1C=CCN1)CCO2", "note": "(stereo unspecified)", "inhibition": "inactive"}, {"smiles": "N#Cc1c(NC(=O)CCCC(=O)O)sc2c1CCCC2", "inhibition": "inactive"}, {"smiles": "Clc1cccc(CN2CCN(c3ccccn3)CC2)c1", "inhibition": "inactive"}, {"smiles": "CCc1ccc(S(=O)(=O)N=C2C=C(Nc3ccc(OC)cc3)C(=O)c3ccccc32)cc1", "inhibition": "95% (active)"}, {"smiles": "CC1CCCC(NC(=O)C2CCCN(S(=O)(=O)c3cnc[nH]3)C2)C1C", "note": "(stereo unspecified)", "inhibition": "inactive"}, {"smiles": "Cc1ccc(-c2cc(N3CCN(S(=O)(=O)c4cc(C)c(C)cc4C)CC3)ncn2)cc1", "inhibition": "inactive"}, {"smiles": "Cc1cccc2nc(-c3ccco3)c(Nc3ccc(F)cc3)n12", "inhibition": "inactive"}, {"smiles": "O=C(Nc1c(-c2ccc(F)cc2)nc2ccccn12)c1cccc(F)c1", "inhibition": "inactive"}, {"smiles": "COc1ccc(S(=O)(=O)NC(c2ccccc2)c2ccccc2)cc1", "inhibition": "inactive"}, {"smiles": "CCSc1ncc(CN2CC[C@@H](N(C)CCc3ccccn3)[C@H](O)C2)cn1", "inhibition": "inactive"}, {"smiles": "O=C(NC1CCCCCCC1)c1cccs1", "inhibition": "inactive"}, {"smiles": "CCc1nc(C)ccc1OCC(=O)N1CCC2(CN(C)C(=O)O2)C1", "note": "(stereo unspecified)", "inhibition": "30% (active)"}, {"smiles": "O=S(=O)(c1ccccc1)N1CCN(c2cc(-c3ccc(F)cc3)ncn2)CC1", "inhibition": "inactive"}, {"smiles": "CC1CCc2nc(NC(=O)c3ccc(S(=O)(=O)N4CCc5ccccc54)cc3)sc2C1", "note": "(stereo unspecified)", "inhibition": "30% (active)"}, {"smiles": "CCOc1ccc2c(=O)c(Oc3ccc(F)cc3)c(C)oc2c1", "inhibition": "inactive"}, {"smiles": "CN(Cc1ccccc1)C(=O)C1(S(=O)(=O)c2ccc(Cl)cc2)CC1", "inhibition": "inactive"}, {"smiles": "OC(C#Cc1ccccc1)C#Cc1ccccc1", "inhibition": "inactive"}, {"smiles": "O=C(c1ccnc(-n2cnnc2)c1)N1CCC2(CC1)C(=O)Nc1ccccc12", "inhibition": "inactive"}, {"smiles": "CC(C(=O)NC1CC1)N1CCc2[nH]nc(C(c3ccccc3)c3ccccc3)c2C1", "note": "(stereo unspecified)", "inhibition": "97% (active)"}, {"smiles": "CCOc1ccc(S(=O)(=O)Nc2ccccc2F)c2cccnc12", "inhibition": "inactive"}, {"smiles": "Cc1c(CCC#N)c(-n2ccnc2)n2c(nc3ccccc32)c1C#N", "inhibition": "inactive"}, {"smiles": "COc1cc(/C=C2\\C(=O)Nc3ccc(Br)cc32)ccc1O", "inhibition": "inactive"}, {"smiles": "CN(C)CCCNc1c2c(c(C#N)c3nc4ccccc4n13)CCC2", "inhibition": "51% (active)"}, {"smiles": "COc1ccc(Cl)cc1NC(=O)c1nn(-c2ccc(Cl)cc2)c(=O)c2ccccc12", "inhibition": "inactive"}, {"smiles": "CCCCN(CC)S(=O)(=O)c1ccc2[nH]c(=O)cc(C(=O)NC3CCCCC3C)c2c1", "note": "(stereo unspecified)", "inhibition": "inactive"}, {"smiles": "COc1ccccc1NC(NC(=O)c1cccc(Cl)c1)C(Cl)(Cl)Cl", "note": "(stereo unspecified)", "inhibition": "inactive"}, {"smiles": "CN(Cc1ncc[nH]1)C(=O)C1CCN(Cc2ccco2)CC1", "inhibition": "inactive"}, {"smiles": "Cn1c(CC2CCNCC2)nnc1SCCOc1ccc(Cl)cc1", "inhibition": "inactive"}, {"smiles": "CCOC(=O)c1c(C)n(C)c2ccc(OC(=O)c3ccc(OC)cc3)cc12", "inhibition": "inactive"}, {"smiles": "COc1ccc(N2CN=c3s/c(=C\\c4ccccn4)c(=O)n3C2)cc1", "inhibition": "32% (active)"}, {"smiles": "COc1ccc([N+](=O)[O-])cc1NC(=O)c1ccc(-c2ccccc2)cc1", "inhibition": "inactive"}, {"smiles": "O=C(Nc1ccccc1-c1ccccc1)c1ccccc1[N+](=O)[O-]", "inhibition": "inactive"}, {"smiles": "Cc1cccc(NC(=O)c2ccc([N+](=O)[O-])o2)c1", "inhibition": "42% (active)"}, {"smiles": "COc1ccccc1C(=O)N/C(=C/c1ccc2c(c1)OCO2)C(=O)Nc1cccc(C(=O)O)c1", "inhibition": "39% (active)"}]}]}
